{"source": "PubChem BioAssay (NCATS)", "note": "Records with an inconclusive call do not appear. The source made the active and inactive calls. The call rests on the fitted dose curve. On the % scale 0 is the no-effect control and ±100 the full control effect; potency means the concentration at half of the fitted maximal effect.", "data": [{"test": "VSVG counterscreen qHTS to identify inhibitors of SARS-CoV-2 cell entry (AID 1645847); further: nearly all actives have a fitted effect of over 65% in size", "conditions": "VSV-G pseudotyped particle entry, luciferase; series mostly up to 57.2 µM; activity change, negative = inhibition: at the top concentration", "procedure,_shortened": "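Luminescence read after 48 h infection at 37 C with VSV-G-pseudotyped MLV particles, following 1 h compound exposure of Expi293F cells stably expressing human ACE2; scaled between bald particle and VSV-G particle wells.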", "values": [{"molecule": "COc1cc(N2CCC(N3CCN(C)CC3)CC2)ccc1Nc1ncc(Cl)c(Nc2ccccc2P(C)(C)=O)n1", "activity change, negative = inhibition": "-25.1% (inactive)"}, {"molecule": "CCCCC(=O)OCC(=O)[C@]1(O)Cc2c(O)c3c(c(O)c2[C@@H](O[C@H]2C[C@H](NC(=O)C(F)(F)F)[C@H](O)[C@H](C)O2)C1)C(=O)c1c(OC)cccc1C3=O", "Potency": "961 nM (active)"}, {"molecule": "COc1cc([C@@H]2c3cc4c(cc3[C@@H](O[C@@H]3O[C@@H]5CO[C@@H](C)O[C@H]5[C@H](O)[C@H]3O)[C@H]3COC(=O)[C@H]23)OCO4)cc(OC)c1OP(=O)(O)O", "Potency": "482 nM (active)"}]}]}
